Test results reported in the supplement of paper PMC10849652.
Targets with a hit are over-represented here; the source holds about 7,900 in all. About 0.6% of all pairs of compound and target were hits. Unmarked numbers belong to inactive results.

How the values were obtained:
Test in all cases: log2 fold change, soluble protein after heating vs DMSO (PISA); higher = thermal stabilisation; K562 cells, 10 uM, 30 min; active = over 0.2 and 3.5 SD of the protein, either way, in both replicates (recomputed)
[1] = compound: CC[C@@H]1C(=O)N(C)c2cnc(Nc3ccc(C(=O)NC4CCN(C)CC4)cc3OC)nc2N1C1CCCC1
In short: (§1)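 Aliquots of K562 cells (2×10^6 cells/mL) treated with 10 μM compound for 30 min were heated for 3 min over 48°C-58°C. After pooling and extraction in PBS with 0.5% NP-40 at 4°C, soluble protein from a 21,000xg, 90 min spin was quantified by TMTpro 16plex LC-MS/MS with channel sums equalised. Thermal stability is expressed against control samples, from duplicates, as a log2 fold change.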

volasertib = compound: CC[C@@H]1C(=O)N(C)c2cnc(Nc3ccc(C(=O)N[C@H]4CC[C@H](N5CCN(CC6CC6)CC5)CC4)cc3OC)nc2N1C(C)C [volasertib]
In short: as §1

epoxomicin = compound: CC[C@H](C)[C@@H](C(=O)N[C@@H]([C@@H](C)O)C(=O)N[C@@H](CC(C)C)C(=O)[C@]1(CO1)C)NC(=O)[C@H]([C@@H](C)CC)N(C)C(=O)C [epoxomicin]
In short: as §1

[2] = compound: CCn1c(C(=O)N(C2CC2)C2CC2)cc2c3c(ncn3C)c(Nc3cc(C)n(C)n3)nc21
In short: as §1

[3] = compound: CCn1cc(-c2ccnc3[nH]c(-c4cccc(CN(C)C)c4)cc23)c(-c2ccc(NC(=O)N(C)C)cc2)n1
In short: as §1

[4] = compound: CN(C)CC(=O)Nc1ccc2[nH]c(=O)c3ccccc3c2c1
In short: as §1

rosiglitazone = compound: CN(CCOC1=CC=C(C=C1)C[C@H]2C(=O)NC(=O)S2)C3=CC=CC=N3 (racemic) [rosiglitazone]
In short: as §1

[5] = compound: CN1C2=C(C3=C1C(=O)N(N=C3)CC4=CC(=CC=C4)N)SC(=C2)S(=O)C
In short: as §1

[6] = compound: CN1CCC(CNc2ccc3ncc(-c4cccc(OC(F)(F)F)c4)n3n2)CC1
In short: as §1

saracatinib = compound: CN1CCN(CCOc2cc(OC3CCOCC3)c3c(Nc4c(Cl)ccc5c4OCO5)ncnc3c2)CC1 [saracatinib]
In short: as §1

sotrastaurin = compound: CN1CCN(c2nc(C3=C(c4c[nH]c5ccccc45)C(=O)NC3=O)c3ccccc3n2)CC1 [sotrastaurin]
In short: as §1

alvocidib = compound: CN1CC[C@H](c2c(O)cc(O)c3c(=O)cc(-c4ccccc4Cl)oc23)[C@H](O)C1 [alvocidib]
In short: as §1

Tubastatin A = compound: CN1CCc2c(c3ccccc3n2Cc2ccc(C(=O)NO)cc2)C1 [Tubastatin A]
In short: as §1

[7] = compound: CNC(=O)C1=CC=CC=C1NC2=NC(=NC=C2Cl)NC3=C(C=C(C=C3)N4CCOCC4)OC
In short: as §1

defactinib = compound: CNC(=O)c1ccc(Nc2ncc(C(F)(F)F)c(NCc3nccnc3N(C)S(C)(=O)=O)n2)cc1 [defactinib]
In short: as §1

rucaparib = compound: CNCc1ccc(-c2[nH]c3cc(F)cc4c3c2CCNC4=O)cc1 [rucaparib]
In short: as §1

[8] = compound: CNc1nc(-c2ccc3c(N)n[nH]c3c2)cc(N2C[C@@H](C(=O)NC3CCCCC3)CC[C@H]2C)n1
In short: as §1

encorafenib = compound: COC(=O)N[C@@H](C)CNc1nccc(-c2cn(C(C)C)nc2-c2cc(Cl)cc(NS(C)(=O)=O)c2F)n1 [encorafenib]
In short: as §1

[9] = compound: COC(=O)[C@H](CCSC)NC(=O)C1=C(C=C(C=C1)NC[C@H](CS)N)C2=CC=CC=C2
In short: as §1

[10] = compound: CC[C@H](C)N1C=C(C2=C(C=C(C=C21)C3=CN=C(C=C3)N4CCNCC4)C(=O)NCC5=C(C=C(NC5=O)C)C)C
In short: as §1

Chain of UniProt Q8IXH7 (Q8IXH7 whole entry, looked up): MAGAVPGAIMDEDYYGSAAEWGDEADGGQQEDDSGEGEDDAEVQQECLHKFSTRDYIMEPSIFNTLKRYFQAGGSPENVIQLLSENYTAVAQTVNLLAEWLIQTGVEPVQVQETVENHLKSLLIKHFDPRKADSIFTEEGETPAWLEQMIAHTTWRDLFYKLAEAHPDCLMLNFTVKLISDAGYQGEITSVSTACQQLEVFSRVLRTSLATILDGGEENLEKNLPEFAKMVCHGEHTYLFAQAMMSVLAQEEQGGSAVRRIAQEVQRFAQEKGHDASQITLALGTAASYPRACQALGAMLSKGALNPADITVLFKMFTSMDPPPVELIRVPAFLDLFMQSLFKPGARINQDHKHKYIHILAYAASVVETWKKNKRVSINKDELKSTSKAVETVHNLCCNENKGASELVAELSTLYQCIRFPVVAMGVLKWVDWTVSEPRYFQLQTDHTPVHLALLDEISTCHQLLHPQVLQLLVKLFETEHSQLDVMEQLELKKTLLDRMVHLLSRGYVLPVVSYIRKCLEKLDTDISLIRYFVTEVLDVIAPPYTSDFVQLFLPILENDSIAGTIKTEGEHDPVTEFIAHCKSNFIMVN
Chain of UniProt P03891 (P03891 whole entry, looked up): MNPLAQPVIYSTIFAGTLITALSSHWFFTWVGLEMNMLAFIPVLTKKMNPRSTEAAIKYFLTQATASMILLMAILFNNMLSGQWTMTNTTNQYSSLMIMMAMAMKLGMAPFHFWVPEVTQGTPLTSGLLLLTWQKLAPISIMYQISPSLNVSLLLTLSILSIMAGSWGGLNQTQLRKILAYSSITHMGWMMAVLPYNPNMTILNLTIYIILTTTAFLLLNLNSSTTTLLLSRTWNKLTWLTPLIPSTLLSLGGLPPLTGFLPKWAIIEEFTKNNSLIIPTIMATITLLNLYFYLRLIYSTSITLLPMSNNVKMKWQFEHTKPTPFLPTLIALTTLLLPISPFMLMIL
Chain of UniProt Q9Y6X9 (Q9Y6X9 whole entry, looked up): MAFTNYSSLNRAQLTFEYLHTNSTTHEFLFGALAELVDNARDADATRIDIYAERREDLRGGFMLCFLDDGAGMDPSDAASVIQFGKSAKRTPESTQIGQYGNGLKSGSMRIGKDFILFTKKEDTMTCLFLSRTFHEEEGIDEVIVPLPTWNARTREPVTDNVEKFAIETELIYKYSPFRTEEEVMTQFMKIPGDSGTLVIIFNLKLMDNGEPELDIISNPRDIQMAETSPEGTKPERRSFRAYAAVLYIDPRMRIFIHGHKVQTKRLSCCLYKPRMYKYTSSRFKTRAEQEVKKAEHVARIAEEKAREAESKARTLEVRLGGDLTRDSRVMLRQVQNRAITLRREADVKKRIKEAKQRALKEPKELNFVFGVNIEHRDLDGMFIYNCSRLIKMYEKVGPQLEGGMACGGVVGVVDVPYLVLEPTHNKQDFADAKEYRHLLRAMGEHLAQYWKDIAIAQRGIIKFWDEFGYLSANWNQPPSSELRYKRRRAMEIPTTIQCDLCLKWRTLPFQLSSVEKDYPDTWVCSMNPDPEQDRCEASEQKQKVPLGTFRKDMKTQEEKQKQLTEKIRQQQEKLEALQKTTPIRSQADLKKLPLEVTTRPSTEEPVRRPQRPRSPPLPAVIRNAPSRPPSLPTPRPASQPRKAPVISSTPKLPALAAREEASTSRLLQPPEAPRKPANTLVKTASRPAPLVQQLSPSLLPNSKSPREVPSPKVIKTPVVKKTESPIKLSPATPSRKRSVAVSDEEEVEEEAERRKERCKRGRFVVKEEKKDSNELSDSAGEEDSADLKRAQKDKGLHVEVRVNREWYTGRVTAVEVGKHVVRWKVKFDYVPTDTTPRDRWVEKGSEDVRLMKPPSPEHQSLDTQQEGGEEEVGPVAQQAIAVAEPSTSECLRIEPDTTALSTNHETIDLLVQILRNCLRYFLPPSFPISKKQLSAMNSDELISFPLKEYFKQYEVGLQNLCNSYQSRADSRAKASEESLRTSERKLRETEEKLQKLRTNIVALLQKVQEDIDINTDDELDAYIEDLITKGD
Chain of UniProt Q69YL0 (Q69YL0 whole entry, looked up): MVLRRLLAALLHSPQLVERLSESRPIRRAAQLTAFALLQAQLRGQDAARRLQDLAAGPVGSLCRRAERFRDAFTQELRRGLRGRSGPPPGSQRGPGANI
Chain of UniProt P30414 (P30414 whole entry, looked up): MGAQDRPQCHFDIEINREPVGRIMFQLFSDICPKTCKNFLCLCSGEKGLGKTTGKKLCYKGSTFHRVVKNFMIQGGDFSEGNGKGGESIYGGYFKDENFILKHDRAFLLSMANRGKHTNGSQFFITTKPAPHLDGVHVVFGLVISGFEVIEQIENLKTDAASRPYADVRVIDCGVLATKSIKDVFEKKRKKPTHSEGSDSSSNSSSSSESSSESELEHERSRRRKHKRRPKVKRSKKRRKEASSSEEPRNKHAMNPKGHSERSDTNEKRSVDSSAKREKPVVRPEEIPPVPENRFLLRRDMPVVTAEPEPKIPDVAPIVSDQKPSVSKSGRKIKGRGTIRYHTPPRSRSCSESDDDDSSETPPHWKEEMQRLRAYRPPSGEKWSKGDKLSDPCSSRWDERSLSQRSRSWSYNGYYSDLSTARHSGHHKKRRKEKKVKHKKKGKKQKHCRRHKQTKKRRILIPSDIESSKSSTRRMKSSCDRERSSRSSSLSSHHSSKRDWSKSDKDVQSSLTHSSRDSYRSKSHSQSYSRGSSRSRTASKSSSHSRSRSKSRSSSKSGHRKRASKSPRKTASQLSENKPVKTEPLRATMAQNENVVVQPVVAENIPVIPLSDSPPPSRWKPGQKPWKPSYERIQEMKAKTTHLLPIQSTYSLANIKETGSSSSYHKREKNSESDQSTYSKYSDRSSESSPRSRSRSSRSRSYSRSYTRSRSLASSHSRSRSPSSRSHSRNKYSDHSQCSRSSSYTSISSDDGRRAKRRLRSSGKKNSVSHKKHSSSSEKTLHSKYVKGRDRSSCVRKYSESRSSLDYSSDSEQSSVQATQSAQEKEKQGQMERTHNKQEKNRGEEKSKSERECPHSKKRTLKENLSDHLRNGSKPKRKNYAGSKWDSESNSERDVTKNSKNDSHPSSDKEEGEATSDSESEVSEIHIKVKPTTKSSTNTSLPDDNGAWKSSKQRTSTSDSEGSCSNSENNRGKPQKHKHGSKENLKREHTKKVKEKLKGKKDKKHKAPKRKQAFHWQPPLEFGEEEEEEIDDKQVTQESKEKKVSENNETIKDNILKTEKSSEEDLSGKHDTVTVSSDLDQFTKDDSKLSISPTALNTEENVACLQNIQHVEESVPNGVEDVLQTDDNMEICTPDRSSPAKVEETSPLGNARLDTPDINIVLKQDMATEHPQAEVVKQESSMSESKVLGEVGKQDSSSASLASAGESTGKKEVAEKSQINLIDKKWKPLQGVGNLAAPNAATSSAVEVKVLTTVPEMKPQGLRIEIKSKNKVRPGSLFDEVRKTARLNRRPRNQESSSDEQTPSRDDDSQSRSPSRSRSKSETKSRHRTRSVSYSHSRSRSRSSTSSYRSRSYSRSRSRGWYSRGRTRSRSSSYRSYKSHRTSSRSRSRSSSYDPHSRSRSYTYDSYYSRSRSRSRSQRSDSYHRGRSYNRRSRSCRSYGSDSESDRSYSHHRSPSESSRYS
Chain of UniProt P49757 (P49757 whole entry, looked up): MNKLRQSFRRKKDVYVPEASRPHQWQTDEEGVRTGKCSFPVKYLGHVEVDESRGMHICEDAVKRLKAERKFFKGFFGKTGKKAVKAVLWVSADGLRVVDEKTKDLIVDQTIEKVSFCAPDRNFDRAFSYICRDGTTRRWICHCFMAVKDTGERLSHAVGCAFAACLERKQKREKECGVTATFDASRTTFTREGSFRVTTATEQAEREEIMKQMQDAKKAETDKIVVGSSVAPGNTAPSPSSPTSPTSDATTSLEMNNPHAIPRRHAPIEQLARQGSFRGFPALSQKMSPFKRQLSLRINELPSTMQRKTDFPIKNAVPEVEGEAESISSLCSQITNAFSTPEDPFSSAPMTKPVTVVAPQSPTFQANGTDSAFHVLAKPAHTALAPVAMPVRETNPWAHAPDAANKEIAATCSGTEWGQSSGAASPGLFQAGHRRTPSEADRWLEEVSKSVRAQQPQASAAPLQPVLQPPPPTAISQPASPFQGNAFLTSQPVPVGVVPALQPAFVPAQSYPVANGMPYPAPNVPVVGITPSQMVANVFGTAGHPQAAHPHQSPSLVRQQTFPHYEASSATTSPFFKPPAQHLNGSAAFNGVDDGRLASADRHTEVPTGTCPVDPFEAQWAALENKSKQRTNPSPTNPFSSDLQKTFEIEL
Chain of UniProt Q9Y5B8 (Q9Y5B8 whole entry, looked up): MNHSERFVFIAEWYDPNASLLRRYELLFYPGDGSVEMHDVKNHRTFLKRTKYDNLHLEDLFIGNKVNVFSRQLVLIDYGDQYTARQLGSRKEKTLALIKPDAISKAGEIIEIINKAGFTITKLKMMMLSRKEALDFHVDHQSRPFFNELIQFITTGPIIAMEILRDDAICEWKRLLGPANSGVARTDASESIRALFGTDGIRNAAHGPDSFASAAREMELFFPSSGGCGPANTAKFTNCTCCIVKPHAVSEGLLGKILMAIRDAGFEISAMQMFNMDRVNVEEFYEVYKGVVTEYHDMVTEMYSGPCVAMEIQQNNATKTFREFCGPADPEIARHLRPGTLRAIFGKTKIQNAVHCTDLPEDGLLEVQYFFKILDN
Chain of UniProt Q9BRP4 (Q9BRP4 whole entry, looked up): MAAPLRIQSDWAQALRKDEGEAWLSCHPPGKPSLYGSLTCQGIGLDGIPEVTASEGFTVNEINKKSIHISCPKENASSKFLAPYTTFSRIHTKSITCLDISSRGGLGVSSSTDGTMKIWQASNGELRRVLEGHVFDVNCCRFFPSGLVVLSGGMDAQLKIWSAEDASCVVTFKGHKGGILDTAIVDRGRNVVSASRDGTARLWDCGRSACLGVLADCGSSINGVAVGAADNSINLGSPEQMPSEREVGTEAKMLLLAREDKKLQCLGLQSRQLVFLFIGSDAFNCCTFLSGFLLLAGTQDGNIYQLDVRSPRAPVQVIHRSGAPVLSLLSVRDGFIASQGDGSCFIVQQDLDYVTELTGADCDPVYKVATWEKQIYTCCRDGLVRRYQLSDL

Target	log2 fold change [1]	log2 fold change (volasertib)	log2 fold change (epoxomicin)	log2 fold change [2]	log2 fold change [3]	log2 fold change [4]	log2 fold change (rosiglitazone)	log2 fold change [5]	log2 fold change [6]	log2 fold change (saracatinib)	log2 fold change (sotrastaurin)	log2 fold change (alvocidib)	log2 fold change (Tubastatin A)	log2 fold change [7]	log2 fold change (defactinib)	log2 fold change (rucaparib)	log2 fold change [8]	log2 fold change (encorafenib)	log2 fold change [9]	log2 fold change [10]
NME7 (UniProt Q9Y5B8)	-0.014	-0.358 (active)	-0.072	-0.033	-0.044	-0.045	0.104	0.014	-0.314	-0.109	-0.017	-0.117	0.054	0.016	-0.047	0.006	-0.001	0.086	-0.006	
PAAF1 (UniProt Q9BRP4)	0.006	-0.034	-0.275 (active)	0.005	-0.051	-0.009	0.039	-0.07	-0.039	0.056	0.016	-0.075	-0.008	-0.006	-0.034	0.012	-0.008	-0.004	0.004	-0.021
NUMB (UniProt P49757)	-0.017	0.057	-0.013	0.009	-0.045	-0.024	0.053	-0.007	-0.202	0.033	-0.266 (active)	-0.095	-0.014	-0.027	-0.044	0.01	0.065	0.081	0	0.02
MON1A (UniProt Q86VX9)	-0.11	-0.012	-0.101	0.004	0.003		0.134	0.032	-0.041	0.013	0.058		0.047	-0.103		-0.023	0.029	0.253		-0.141
ORC3 isoform 2 (UniProt Q9UBD5)	-0.046	-0.396	0.181	-0.053	-0.017	0.067	0.059	-0.034	-0.376	0.001	0.011	-0.299	0.006	-0.078	-0.288	0	0.014	0.288	0.06	0.044
NCBP2AS2 (UniProt Q69YL0)	-0.255	-0.193		0.027	0.026	-0.072	-0.063	0.049	-0.906 (active)	0.056	0.215	-0.004	-0.064	-0.005	0.013	-0.03	-0.081	0.031	0.031	-0.1
NEK3 (UniProt P51956)	-0.046	-0.162	0.067	-0.024	-0.125	0.014		0.002	-0.465 (active)	0.022	-0.125	-0.169	-0.194	-0.027	-0.182	-0.013	0.007	0	0.036	0.167
MYO19 (UniProt Q96H55)		0.007	0.097	-0.138	-0.215	-0.081	0.121	0.076	0.404	-0.066		0.001		-0.046	0.093		0.09		0.103	0.011
NCK1 (UniProt P16333)		-0.306	-0.053	-0.312		0.044	0.223	0.027		-0.198	-0.521 (active)	-0.005	0.126	-0.071	-0.125		0.158		-0.122	0.109
MXRA7 isoform 3 (UniProt P84157)		-0.01																		
NA, A0A494C071	-1.54 (active)		-0.11		0.189	-0.122	0.125	-0.028	-1.73 (active)	0.033		0.062	-0.197		0.044	-0.359	-0.062	0.027	0.124	0.38
MLH1 (UniProt P40692)		-0.385	0.11		0.073		0.264	0.268	0.112	-0.103		-0.235	0.158				-0.168			
MORC2 (UniProt Q9Y6X9)		-0.8 (active)	0.118	-0.347			0.106							0.124						
NA, A0A2R8Y3M9		-0.134			-0.015		0.117	0.376	0.005	0.171	0.191	0.214					-0.04			0.014
MT-ND2 (UniProt P03891)		-0.021		-0.007	0.106	0.195	0.04	-0.13	0.033	-0.183		-0.321	-0.044	0	-0.008		-0.295		0.085	-0.113
NKTR (UniProt P30414)		-0.152		-0.102			0.39							0.939 (active)						
NUDT7 (UniProt P0C024)			-0.067	0.058	-0.055		0.038		0.322		0.035		-0.045	0.052						0.187
NUMBL (UniProt Q9Y6R0)		0.019	-0.01	0.023	0.007	-0.023	-0.051	0.041	-0.259	-0.088	-0.412 (active)	0.07		0.144	-0.101		-0.015		0.098	0.073
NELFCD (UniProt Q8IXH7)		-0.562 (active)	-0.052	-0.044	-0.113	0.298	0.015	-0.05	0.226	-0.114		-0.378		0.024	-0.228		-0.002		-0.085	0.244
